Experimental data: PubChem BioAssay (NCATS)
Inconclusive results are not listed. The source made the active and inactive calls. Calls follow the shape of the full dose curve; tested in HEK293 reporter line. Square brackets hold non-standard residues; d marks the D form. Peptide text beside a SMILES is read from it. * marks the point of attachment. Sta = CC(C)C[C@H](N)[C@@H](O)CC(=O)O; Isovaleryl = CC(C)CC(=O)*

Tests used:
[1] = qHTS for Inhibitors of the Functional Ribonucleoprotein Complex (vRNP) of Lassa (LASV) Arenavirus: LASV Primary Screen - GLuc reporter signal (AID 1347082); also: nearly all actives have a fitted effect of over 60% in size
[2] = qHTS for Inhibitors of the Functional Ribonucleoprotein Complex (vRNP) of Lassa (LASV) Arenavirus: Viability assay - alamar blue signal for LASV Primary Screen (AID 1347083); also: nearly all actives have a fitted effect of over 80% in size
[3] = qHTS for Inhibitors of the Functional Ribonucleoprotein Complex (vRNP) of Lymphocytic Choriomeningitis Arenaviruses (LCMV): Viability assay - alamar blue signal for LCMV Primary Screen (AID 1347085); also: nearly all actives have a fitted effect of over 80% in size

Measured: Potency
Also: series mostly up to about 57 µM.

CNC(=O)Oc1ccc2c(c1)[C@]1(C)CCN(C)[C@@H]1N2C
inactive: [1] | [2] | [3]

Oc1ccc(O)cc1
inactive: [1] | [2] | [3]

CC(C)CC(=O)N[C@H](C(=O)N[C@H](C(=O)N[C@@H](CC(C)C)[C@@H](O)CC(=O)N[C@@H](C)C(=O)N[C@@H](CC(C)C)[C@@H](O)CC(=O)O)C(C)C)C(C)C (Isovaleryl-VV[Sta]A[Sta]-OH)
inactive: [1] | [2] | [3]

C=C1C[C@H]2[C@@H]3C=C(C)C4=CC(=O)CC[C@]4(C)[C@H]3CC[C@]2(C)[C@@]1(OC(C)=O)C(C)=O
inactive: [1] | [2] | [3]

CCN(CC)CCOc1ccc(Cc2ccccc2)cc1
inactive: [1] | [2] | [3]

CC(=O)O[C@]1(C(C)=O)CC[C@H]2[C@@H]3C=C(Cl)C4=CC(=O)CC[C@]4(C)[C@H]3CC[C@@]21C
inactive: [1] | [2] | [3]

NC(=O)NNc1ccccc1
inactive: [1] | [2] | [3]

C[C@]12C=CC(=O)C=C1CC[C@H]1[C@@H]3C[C@@H](O)[C@](O)(C(=O)CO)[C@@]3(C)C[C@H](O)[C@@]12F
inactive: [1] | [2] | [3]

Nc1c(CC(=O)O)cccc1C(=O)c1ccc(Br)cc1
inactive: [1] | [2] | [3]

Oc1c(Cl)cc(Cl)c2cccnc12
inactive: [1] | [2] | [3]

c1ccc(-c2ccc(C(c3ccccc3)n3ccnc3)cc2)cc1 (centres undefined)
inactive: [1] | [2] | [3]

O=C(CCN1CCN2CCCC2C1)N1c2ccccc2Sc2ccc(Cl)cc21 (centres undefined)
inactive: [1] | [2] | [3]

O=S1(=O)OC(c2ccc(O)cc2)(c2ccc(O)cc2)c2ccccc21
inactive: [1] | [2] | [3]

CC(=O)[C@H]1CC[C@H]2[C@@H]3CC=C4C[C@@H](O)CC[C@]4(C)[C@H]3CC[C@]12C
inactive: [1] | [2] | [3]

CN(C(=O)CN(CCO)CC(=O)N(C)C(C)(C)Cc1ccccc1)C(C)(C)Cc1ccccc1
inactive: [1] | [2] | [3]

CC(=O)OCC(=O)Nc1cc(C#N)cc(NC(=O)COC(C)=O)c1Cl
inactive: [1] | [2] | [3]

O=C1NCN(c2ccccc2)C12CCN(CCCC(c1ccc(F)cc1)c1ccc(F)cc1)CC2
inactive: [1] | [2] | [3]

CC1=C(CC(=O)O)c2cc(F)ccc2/C1=C\c1ccc(S(C)=O)cc1 (centres undefined)
inactive: [1] | [2] | [3]
